Experimental data: the supplement of paper PMC9877034
Structures can show the parent of a compound that is named as a salt. In all, about 1,000 compounds were measured (“cFRET/donor change relative to DMSO, normalised to beta-lapachone positive control (supercomplex I-IV assembly)”: median about 0.18, lowest 2% from about -1 on). The sample as a whole holds a higher share of the lowest values than the screen did.

These molecules were tested on C2C12 (NDUFB8-AcGFP / COX8A-DsRed-Monomer FRET reporter) (assay: cFRET/donor change relative to DMSO, normalised to beta-lapachone positive control (supercomplex I-IV assembly) (fraction of beta-lapachone effect); higher = more respiratory supercomplex assembly). Conditions: 40 µM; 24 h.
Experimental: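 Cells were treated with 40 uM compound for 24 h and imaged on an IN Cell Analyzer 6000. Corrected FRET was divided by donor signal (cFRET/donor) and measured in two replicate experiments. The score is (mean cFRET/donor of compound - mean DMSO) / (mean beta-lapachone 40 uM - mean DMSO). Compounds flagged for prominent cell death, abnormal morphology or decreased cell number were excluded.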

| Compound | cFRET/donor change |
| --- | --- |
| Nc1ccc(-c2ccc3ccccc3n2)cc1 [BF-170 hydrochloride] | -0.429 |
| NC(N)=NCc1cccc(I)c1 [m-Iodobenzylguanidine hemisulfate] | -0.0455 |
| Cn1ccc2cc3c(cc21)CCN3C(=O)Nc1cccnc1 | -0.716 |
| c1cnc2cc3c(cc2n1)[C@@H]1CNC[C@H]3C1 [Varenicline tartrate] | 0.22 |
| CNC(=O)[C@H]1O[C@@H](n2cnc3c(NCc4ccc(N)cc4)ncnc32)[C@H](O)[C@@H]1O | 0.125 |
| COC1=C(OC)C(=O)c2ccccc2C1=O [2,3-Dimethoxy-1,4-naphthoquinone] | 0.433 |
| CCCCCCCCCCCCCCCCCCN(CCCCCCCCCCCCCCCCCC)CCCN(CCO)CCO [Avridine] | 0.401 |
| COc1cc(OC)c(C=C2C(=O)Nc3ccccc32)c(OC)c1 | 0.382 |
| O=C(c1ccc(OCCCc2c[nH]cn2)cc1)C1CC1 [Ciproxifan hydrochloride] | 0.224 |
| CN1[C@@H]2CC[C@H]1CC(OC(=O)c1c[nH]c3ccccc13)C2 (stereo partly drawn) [3-Tropanyl-indole-3-carboxylate hydrochloride] | 0.435 |
| CC(NCCc1ccc(O)cc1)C(O)c1ccc(O)cc1 (stereo not given) [Ritodrine hydrochloride] | -0.0849 |
| CC(C)(C)c1cc(/C=C(\C#N)C(N)=S)cc(C(C)(C)C)c1O [Tyrphostin AG 879] | -2.01 |
| CN(C)c1ccccc1CN1CCCN(Cc2ccccc2N(C)C)C1c1ccncc1 | 0.598 |
| O=C(O)COCCN1CCN(C(c2ccccc2)c2ccc(Cl)cc2)CC1 (stereo not given) [Cetirizine dihydrochloride] | 0.511 |
| C[C@]12CC[C@@H]3c4ccc(O)cc4C[C@@H](CCCCCCCCC[S+]([O-])CCCC(F)(F)C(F)(F)F)[C@H]3[C@@H]1CC[C@@H]2O (stereo partly drawn) [Fulvestrant] | 0.0846 |
| O=C(O)/C=C/c1cnc[nH]1 [4-Imidazoleacrylic acid] | 0.18 |
| N=c1ccn2c(n1)O[C@H]1[C@H](O)[C@@H](CO)O[C@H]12 [Ancitabine hydrochloride] | -0.0397 |
| COc1cccc2c1[C@@H]1CN(CCCCn3c(=O)[nH]c4c(sc5ncc(-c6ccccc6)nc54)c3=O)C[C@@H]1CO2 [Fiduxosin hydrochloride] | -1.25 |
| CN1CCc2cc(Cl)c(O)cc2[C@@H](c2ccccc2)C1 | 0.549 |
| COc1ccc2[nH]c([S@@+]([O-])Cc3ncc(C)c(OC)c3C)nc2c1 [Esomeprazole magnesium dihydrate] | 0.951 |
| COc1ccc(C2(O)OC(=O)C(c3ccc4c(c3)OCO4)=C2Cc2cc(OC)c(OC)c(OC)c2)cc1 (stereo not given) | 0.173 |
| O=c1n(CCCN2CCN(c3cccc(Cl)c3)CC2)nc2ccccn12 [Trazodone hydrochloride] | 0.586 |
| CCN(CC)CCOc1ccc(Nc2ncc3cc(-c4c(Cl)cccc4Cl)c(=O)n(C)c3n2)cc1 | -5.45 |
| NC(=O)C1=CN(C2OC(COP(=O)(O)OP(=O)(O)OC[C@H]3O[C@@H](n4cnc5c(N)ncnc54)C(OP(=O)(O)O)[C@H]3O)C(O)C2O)C=CC1 (stereo not given in full) [NADPH tetrasodium] | -0.198 |
| CC(C)[C@H](N)C(=O)OCC(CO)OCn1cnc2c(=O)[nH]c(N)nc21 (stereo not given in full) [Valganciclovir hydrochloride hydrate] | -0.064 |

| Compound | cFRET/donor change |
| --- | --- |
| Cc1cccc(C)c1NC(=O)C(C)N (stereo not given) [Tocainide hydrochloride] | 0.415 |
| CC(C)[N+]1(C)[C@@H]2CC[C@H]1C[C@@H](OC(=O)C(CO)c1ccccc1)C2 (stereo partly drawn) [Ipratropium bromide] | 0.299 |
| CCN(CC)CCCC(C)Nc1c2ccc(Cl)cc2nc2ccc(OC)cc12 (stereo not drawn) [Quinacrine dihydrochloride] | -4.52 |
| COc1cc(Nc2c(C#N)cnc3cc(OCCCN4CCN(C)CC4)c(OC)cc23)c(Cl)cc1Cl [Bosutinib] | 0.241 |
| NCCCS(=O)(=O)O [3-Amino-1-propanesulfonic acid sodium] | -2.05 |
| O=C(CCCCCN1CCN(c2ccccc2-c2ccccc2)CC1)NC1CCCc2ccccc21 (stereo not drawn) [LP 12 hydrochloride hydrate] | 1.51 |
| O=C(Nc1ccc2[nH]ncc2c1)C1CCC1 [Rhodblock 6] | 0.156 |
| O=C1NCCc2[nH]c(-c3ccncc3)cc21 | -0.0657 |
| CN1CCN(CCCN2c3ccccc3Sc3ccc(C(F)(F)F)cc32)CC1 [Trifluoperazine dihydrochloride] | 0.794 |
| Cc1ccc(O)c(N=Nc2ccccc2)n1 | 0.375 |
| CC1=C(C)C(=O)C(CCCCC#CCCCC#CCO)=C(C)C1=O | 0.121 |
| N=C(N)NC(=O)c1nc(Cl)c(N)nc1N [Amiloride hydrochloride] | -0.0692 |
| O=C1NC(=O)/C(=C\c2ccc3nccnc3c2)S1 | 2.84 |
| C[N+](C)(C)CCO.[Br-] [Choline bromide] | 0.313 |
| Nc1ccn([C@@H]2O[C@H](CO)[C@@H](O)C2(F)F)c(=O)n1 [Gemcitabine hydrochloride] | 0.261 |
| C=C(c1ccc(C(=O)O)cc1)c1cc2c(cc1C)C(C)(C)CCC2(C)C [Bexarotene] | 0.499 |
| CCc1cncnc1N1CCN(Cc2nc3ccc(C(F)(F)F)cc3[nH]2)CC1 | 0.351 |
| CCN1CCCC1CNC(=O)c1cc(S(N)(=O)=O)ccc1OC (single isomer, unassigned; (-)) [(-)-Sulpiride] | 0.312 |
| Cc1ccc(S(=O)(=O)/C=C/C#N)cc1 | 0.324 |
| OC(CCN1CCCCC1)(c1ccccc1)C1CC2C=CC1C2 (stereo not given) [Biperiden hydrochloride] | 0.472 |
| CCc1cccc(N(C)C(=N)Nc2cccc3ccccc23)c1 | 0.203 |
| OCCN1CCN(CCCN2c3ccccc3Sc3ccc(Cl)cc32)CC1 [Perphenazine] | 0.48 |
| Cc1cn(C2C=CC(CO)O2)c(=O)[nH]c1=O (stereo not given) [2',3'-didehydro-3'-deoxythymidine] | 0.515 |
| CC1CCN=C(N)S1 (racemic) [(±)-AMT hydrochloride] | 0.00413 |
| CN(C)CCC(c1ccc(Br)cc1)c1ccccn1 (racemic) [(±)-Brompheniramine maleate] | 0.0175 |
